# Reference: PubChem BioAssay AID764 (NMMLSC, 2007)
# In all, about 190,000 compounds went through this assay and about 220 (0.12%) were called active. About 2% were inconclusive and are not listed. This is one part of a sample in which actives are shown more often than they occur. Unmarked numbers belong to inactive results.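 The calls were made as follows: active = GTP binding at least 20 percentage points away from the 100% baseline, in either direction, so actives lie on both sides; inconclusive = Compound likely fluorescent itself, or too few beads counted; inactive = the rest.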
# Biological target: Ras-related C3 botulinum toxin substrate 1 (Homo sapiens) (UniProt P63000)
# Assay: activated Rac1 mutant nucleotide binding changes – biochemical, bead-based flow cytometry, multiplex, fluorescent GTP, primary screen (AID 764)
# Conditions: GST-Rac1 activated beads, at 10 µM, actives lie on both sides, 100% means binding = to untreated wells
row,SMILES,percent activity (GTP binding)
1,COc1ccc(/C=C/C(=O)c2ccc(OC)cc2O)cc1,96%
2,Cc1ccc(Nc2c(F)c(F)c(F)c(F)c2C(=O)O)c(C)c1,139% [activator] (active)
3,S=C(Nc1ccc(Br)cc1Cl)N1CCC2(CC1)OCCO2,98%
4,C1CC1Cc1noc(CN2CCN(CC3CC3)CC2)n1,94%
5,COc1ccc(OC)c(S(=O)(=O)Nc2cccc(-c3ccc4nncn4n3)c2)c1,95%
6,CCOC(=O)C1CCN(C(=O)C2(NC(=O)Nc3cccc(F)c3)CCCCC2)CC1,97%
7,CCOC(=O)c1[nH]cnc1C(=O)Nc1ccccc1C,95%
8,CCN(CCn1cccn1)C(=O)CC1C(=O)NCCN1Cc1cccc(OC)c1OC (stereo not given),93%
9,CC(C)N(C(=O)CSc1nc(COc2ccccc2)nc2ccccc12)C(C)C,93%
10,Cc1ccnc(NC(=O)CCC(=O)N(CC(=O)NCCc2ccccc2)Cc2cccs2)c1,97%
11,O=C(CP(=O)(c1ccccc1)c1ccccc1)N1CCOCC1,92%
12,Cc1ccc(C(=O)Nc2cccc3ncccc23)cc1[N+](=O)[O-],94%
13,CC(=O)c1c(-c2ccccc2)c2ccccc2[nH]c1=O,96%
14,CCc1ccc(N2CC(O)=C(c3nc4ccccc4c(=O)[nH]3)C2=N)cc1,94%
15,CN(C)C(CNC(=O)c1cccc(C#N)c1)c1ccco1 (stereo not given),97%
16,C=CCN(CC=C)S(=O)(=O)c1ccc(C(=O)Nc2nc3c(s2)CCc2ccccc2-3)cc1,54% (active)
17,COCCN(CCOC)S(=O)(=O)c1ccc(C(=O)Nc2nc3c(s2)CCc2ccccc2-3)cc1,100%
18,Cn1cc(CN2CCCC(CO)C2)c(-c2ccc(Oc3ccccc3)cc2)n1 (stereo not given),94%
19,COc1cc2sc(C)nc2cc1C,95%
20,COc1ccc(C2=NN(c3ccccc3)C(c3cccs3)C2)cc1 (stereo not given),94%

row,SMILES,percent activity (GTP binding)
1,CCn1c(CNC(=O)c2ccco2)nnc1SCC(=O)Nc1cccc(F)c1,98%
2,CC(C(=O)NCC1CCCCC1)N(C)Cc1cccc(Cl)c1 (stereo not given),95%
3,Cc1ccc(O)c(NC(=S)NC(=O)COc2ccc(Br)cc2)c1,92%
4,CCOC(=O)C1=C(CC)OC(N)=C(C#N)C1c1ccc(F)cc1F (stereo not given),93%
5,O=C(c1ccc(F)cc1)n1cc(C(=S)N2CCOCC2)c2ccccc21,98%
6,O=C(COC(=O)c1ccc(F)cc1)Nc1nc2ccc([N+](=O)[O-])cc2s1,93%
7,CSc1nsc(SC)c1NC(=O)OC1CCCCC1,33% (active)
8,O=C1c2ccccc2C(=O)N1CCC(O)C[N+](=O)[O-] (stereo not given),98%
9,Cc1ccc(C(=O)CS(C)(=O)=O)cc1,99%
10,CC(C)(C)C(=O)CSc1nc2ccccc2o1,96%
11,COc1ccc(/C=C/CN2CCCC(C(=O)c3cc(F)ccc3F)C2)cc1 (stereo not given),96%
12,Cc1nn(CC2CC2)c(=O)n1N(C)c1ncc(C(F)(F)F)cc1Cl,96%
13,Cc1c(Br)c([N+](=O)[O-])nn1CC(=O)N1CCN(Cc2ccccc2)CC1,98%
14,COc1c(F)c(F)c(C(=O)O)c(Nc2ccccc2C)c1F,97%
15,CSc1ncccc1C(=O)NC1CCCCCC1,96%
16,CCOC(=O)C(C)n1nc(-c2ccccc2)c2ccccc2c1=O (stereo not given),96%
17,Cc1ccc(CN2CCN(Cc3cccc(C)n3)CC2CCO)cc1 (stereo not given),94%
18,Cc1cc(C)nc(Nc2ncn[nH]2)n1,96%
19,Cc1nnc(CN(C)Cc2cn[nH]c2-c2ccc(-c3ccccc3)cc2)o1,97%
20,CCC(=O)N1CCC(C(N)=O)(N2CCCCC2)CC1,96%
